Bioassay records (PubChem BioAssay)
Vc quorum ag = induces V. cholerae light production without autoinducers. V. cholerae BH1578 lux reporter, luminescence, 6 h. activation, % at 18.7 µM. 0.16% of 350,000 active. AID 588436; in the data active = activation mostly above about 9.7%, no sharp cut-off
GDH-TPI counter = GDH-TPI coupled enzyme inhibition counter-screen; GDH-TPI coupled enzyme counterscreen, NADH absorbance; inhibition, % at 4.8 µM; 1.2% of 360,000 active; AID 588335; in the data active = inhibition above about 30%;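 also: 0% = DMSO wells and 100% = wells lacking the enzyme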
FBA Mtb inh = inhibits M. tuberculosis FBA enzyme | P9WQA3 | purified M. tuberculosis FBA, fluorescence read-out | inhibition, % at 1 µM | 2.3% of 360,000 active | AID 588726; in the data active = inhibition above about 27%;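 also: 0% = vehicle and 100% = reference inhibitor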
Target sequence (P9WQA3 whole entry, looked up): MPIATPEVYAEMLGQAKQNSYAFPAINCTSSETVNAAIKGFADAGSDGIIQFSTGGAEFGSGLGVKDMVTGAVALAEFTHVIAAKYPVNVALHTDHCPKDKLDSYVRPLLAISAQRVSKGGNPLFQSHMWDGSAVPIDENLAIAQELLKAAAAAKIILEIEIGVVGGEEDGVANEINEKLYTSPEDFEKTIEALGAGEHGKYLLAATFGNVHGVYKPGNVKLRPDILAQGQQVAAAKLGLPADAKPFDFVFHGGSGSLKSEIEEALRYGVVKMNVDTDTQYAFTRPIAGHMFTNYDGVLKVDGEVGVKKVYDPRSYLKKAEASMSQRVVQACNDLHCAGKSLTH
BioA inh = BioA (M. tuberculosis) enzyme inhibition; purified M. tuberculosis BioA enzyme, plate reader; inhibition, % at 9.99 µM; 0.096% of 360,000 active; AID 602481; in the data active = inhibition above about 40%
Numbers without * were called inactive; i = inactive; · = no result shown; + = active, no number. The list is not random: actives were taken first. Their share in the collection is about 3%.

SMILES	Vc quorum ag	GDH-TPI counter	FBA Mtb inh	BioA inh
O=C(O)c1cnn2c(C(F)(F)F)cc(-c3ccco3)nc12	-0.3	38.7*	-2.2	-3.7
C[C@H](CO)N1C[C@H](C)[C@H](CN(C)CC2CCCCC2)Oc2c(NC(=O)NC3CCCCC3)cccc2C1=O	·	·	·	-3.5
O=C(Nc1ccccc1)C1CCCN1/C=C/C(=O)C(F)(F)F (configuration not stated)	-0.3	43.9*	2.4	0.1
C[C@H]1CN([C@@H](C)CO)C(=O)c2cccc(NS(=O)(=O)c3ccccc3)c2O[C@@H]1CN(C)C(=O)Nc1ccc2c(c1)OCO2	·	·	·	-1.6
Cc1c(OCC(=O)N2CCN(c3ccccc3)CC2)ccc2c3c(c(=O)oc12)CCCC3	-0.3	-8.2	-6.8	1.3
C(=C\c1ccccc1)/C=N/Nc1nc2ccccc2[nH]1	-0.3	39.4*	-0.1	·
O=C(O)c1cc2ccc3cccc4ccc(c1)c2c34	i	27.0	167.9*	0.0
COc1ccc2cc(C=NS(=O)(=O)c3ccc(C)cc3)n(C)c2c1	-0.4	35.5*	0.8	-0.1
COc1cccc(/C=C2\SC(N3CCC(C)CC3)=NC2=O)c1OC	i	20.4	3.0	1.9
COc1ccccc1NC(=O)N1C[C@H](O)COC[C@@H]2O[C@H](CC(=O)NCCc3ccccc3)CC[C@H]21	·	·	·	-6.2
CN(C)C(=O)[C@@H]1[C@@H](CO)[C@@H]2Cn3c(ccc(-c4ccccc4)c3=O)[C@H]1N2C(=O)C1CCC1	·	·	·	-1.0
Cc1noc(C)c1NC(=O)N[C@@H]1C=C[C@H](CC(=O)NCCCN(C)C)O[C@@H]1CO	·	·	·	2.4
Cc1ccccc1N/N=C/c1sc(=O)n(Cc2cccc(C(=O)O)c2)c1Cl	-0.4	38.7*	-2.4	·
O=C(C[C@H]1CC[C@H]2[C@@H](COC[C@H](O)CN2CC2CCCCC2)O1)NCC1CC1	·	·	·	-0.2
CC(=O)N(C)C[C@@H]1Oc2ncc(C#Cc3ccncc3)cc2C(=O)N([C@H](C)CO)C[C@H]1C	·	·	·	0.4
C/C=C/c1cnc2c(c1)C(=O)N([C@@H](C)CO)C[C@@H](C)[C@@H](CN(C)C(=O)C1CC1)O2	·	·	·	-4.1
C[C@H](CO)N1C[C@H](C)[C@@H](CN(C)Cc2ccccc2)Oc2ccc(NC(=O)Cc3cn(C)c4ccccc34)cc2CC1=O	·	·	·	1.5
CN(C)CCCNc1oc(-c2ccc(Cl)cc2)nc1C#N	2.8	17.1	172.7*	0.2
COCCNC(=O)/C(C#N)=C/c1c(N2CCN(C)CC2)nc2ccccn2c1=O	i	5.7	192.5*	0.7
COc1cccc(OC)c1C(=O)Nc1ccc2c3c(cccc13)CC2	16.7*	-0.3	-1.9	-1.6
C[C@@H]1CN([C@H](C)CO)C(=O)c2cccc(NC(=O)NC3CCCCC3)c2O[C@H]1CN(C)S(C)(=O)=O	·	·	·	-3.9
CCCn1c(O)c(N=N)c2ccccc21	+	2.4	-5.0	-0.3
Cc1cc(=O)oc2c(C)c(OCC(=O)N3CCN(c4cccc(Cl)c4)CC3)ccc12	-2.6	-8.7	3.6	11.1
CN(C)S(=O)(=O)c1cccc(-c2cn3cccnc3n2)c1	2.0	6.1	173.0*	·
C[C@@H]1CN([C@@H](C)CO)C(=O)c2cc(NS(C)(=O)=O)ccc2O[C@@H]1CN(C)Cc1ccccc1	·	·	·	-1.7
SMILES	Vc quorum ag	GDH-TPI counter	FBA Mtb inh	BioA inh
Cc1ccc2nc(-c3cccc(S(=O)(=O)N4CCCC4)c3)cn2c1	-6.7	10.6	3.5	-0.1
Cc1nn(-c2ccccc2)c2sc(C(=O)N3CCOCC3)cc12	-0.2	13.7	-4.1	-3.3
C[C@@H]1CN([C@H](C)CO)C(=O)c2cc(NC(=O)CCC(F)(F)F)ccc2O[C@@H]1CN(C)C(=O)Nc1cccc2ccccc12	·	·	·	0.5
COc1ccc(-c2ccc3c(c2)[C@H]2[C@H](CCN2S(=O)(=O)c2ccc(OC)cc2)[C@@H](CO)N3C)cc1	·	·	·	-1.3
CCOc1ccccc1N1C(=O)NC(=O)/C(=C/c2ccc3c4c(cccc24)CC3)C1=O	i	23.5	38.3*	-1.9
Cc1cccc(NC(=S)NC2CCCC2)n1	-0.2	1.0	0.8	·
COc1ccc(-c2nc(C#N)c(NCCCN3CCOCC3)o2)cc1	-0.2	11.1	149.3*	-0.7
CCCc1cc(=O)oc2cc(OCc3ccc(C(=O)O)cc3)ccc12	1.2	12.7	48.2*	-0.4
CC(C)n1c(=O)c2ccccc2n1Cc1cn(Cc2cccs2)nn1	·	·	152.3*	-0.6
O=c1[nH]c(=O)n(Cc2ccc(F)cc2)c(O)c1C=NCCCn1ccnc1	i	-5.7	4.8	-0.1
Cc1cc(=O)oc2c(O)c(O)ccc12	i	4.3	1.6	0.1
C[C@@H]1CN([C@H](C)CO)C(=O)c2cc(NC(=O)Nc3ccc(F)cc3)ccc2O[C@@H](C)CCCCO[C@H]1CN(C)Cc1ccncc1	·	·	·	-0.6
N#Cc1nc(-c2cccc(Cl)c2)oc1NCc1cccnc1	-0.3	13.1	141.0*	14.1
CCc1cc2c(CN3CCN(CC)CC3)cc(=O)oc2cc1O	-0.2	15.8	+	-0.9
CCCCNC(=S)N(CCCN(C)C)Cc1cc2cc3c(cc2[nH]c1=O)OCO3	-0.6	25.9	22.1	0.5
COc1ccc2c(Cn3cnc4cc([N+](=O)[O-])ccc4c3=O)cc(=O)oc2c1	0.4	31.2*	5.3	0.1
COc1cc(OC)cc(-c2c(C#Cc3ccsc3)c3cc(-c4ccc5c(c4)OCO5)ccc3n2C)c1	-0.4	38.6*	10.5	-3.0
COc1ccc(-c2cc3ccc(OCC(=O)NCC4CCC(C(=O)O)CC4)cc3oc2=O)cc1 (configuration not stated)	-0.6	42.2*	178.3*	1.9
COc1ccccc1N1CCN(C(c2cc3ccc(C)cc3[nH]c2=O)c2nnnn2C2CCCC2)CC1 (configuration not stated)	i	33.9*	4.0	-1.5
CNC[C@H]1OCCCC[C@@H](C)Oc2ccc(NC(=O)C3CCCCC3)cc2C(=O)N([C@H](C)CO)C[C@H]1C	·	·	·	0.5
CC(C)(C)c1cc(NC(=O)COC(=O)c2ccccc2O)n(-c2ccccc2)n1	i	-4.0	4.3	1.3
COc1ccc(-c2c(C#Cc3ccsc3)c3cc(-c4ccc5c(c4)OCCO5)ccc3n2C)cc1	-0.7	42.1*	18.9	-1.9
O=[N+]([O-])c1cccc(/C=C/CO)c1	·	·	·	-0.3
COc1cc(/C=N/NC(=O)c2cc(-c3cccc(OC(C)C)c3)nc3ccccc23)ccc1O	-0.9	61.4*	2.6	-2.2
CN1CCN(C(=O)C[C@H]2C[C@H]3c4cc(NC(=O)Nc5ccc(C(F)(F)F)cc5)ccc4O[C@H]3[C@@H](CO)O2)CC1	·	·	·	3.6
C[C@H]1CN([C@@H](C)CO)C(=O)c2cc(NC(=O)Cn3cnnn3)ccc2O[C@H]1CN(C)Cc1ccccc1	·	·	·	-0.3
O=C(NCc1cccnc1)/C(=C\c1ccc(-c2ccc(Cl)c(Cl)c2)o1)S(=O)(=O)c1ccccc1	-0.5	31.3*	0.5	-2.8
N#Cc1nc(-c2cccs2)oc1NCCCN1CCOCC1	-0.5	14.7	+	2.3
C[C@@H]1CN([C@@H](C)CO)C(=O)c2cc(NC(=O)Cc3ccccc3)ccc2O[C@H]1CN(C)S(=O)(=O)c1cn(C)cn1	·	·	·	0.4
